This passage reports log2 fold change results from the supplement of paper PMC10849652.

About 8,800 targets were measured; listed, in parts, are those with a hit and a random draw of the rest. About 0.5% of all pairs of compound and target were hits. A number with no mark means an inactive call.

UniProt Q969Q6, sequence (Q969Q6 whole entry, looked up): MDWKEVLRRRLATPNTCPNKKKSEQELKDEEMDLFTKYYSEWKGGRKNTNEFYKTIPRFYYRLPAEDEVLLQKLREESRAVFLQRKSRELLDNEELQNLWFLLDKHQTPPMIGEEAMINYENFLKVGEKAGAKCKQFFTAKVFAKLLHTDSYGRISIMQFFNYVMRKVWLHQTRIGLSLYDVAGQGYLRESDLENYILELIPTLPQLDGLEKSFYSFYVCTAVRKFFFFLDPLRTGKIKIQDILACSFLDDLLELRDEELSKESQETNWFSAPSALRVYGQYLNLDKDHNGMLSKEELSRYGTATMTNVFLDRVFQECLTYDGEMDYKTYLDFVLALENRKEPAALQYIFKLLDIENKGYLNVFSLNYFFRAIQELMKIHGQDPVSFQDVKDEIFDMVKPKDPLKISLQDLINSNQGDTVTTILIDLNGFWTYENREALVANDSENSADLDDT
UniProt Q14289, sequence (Q14289 whole entry, looked up): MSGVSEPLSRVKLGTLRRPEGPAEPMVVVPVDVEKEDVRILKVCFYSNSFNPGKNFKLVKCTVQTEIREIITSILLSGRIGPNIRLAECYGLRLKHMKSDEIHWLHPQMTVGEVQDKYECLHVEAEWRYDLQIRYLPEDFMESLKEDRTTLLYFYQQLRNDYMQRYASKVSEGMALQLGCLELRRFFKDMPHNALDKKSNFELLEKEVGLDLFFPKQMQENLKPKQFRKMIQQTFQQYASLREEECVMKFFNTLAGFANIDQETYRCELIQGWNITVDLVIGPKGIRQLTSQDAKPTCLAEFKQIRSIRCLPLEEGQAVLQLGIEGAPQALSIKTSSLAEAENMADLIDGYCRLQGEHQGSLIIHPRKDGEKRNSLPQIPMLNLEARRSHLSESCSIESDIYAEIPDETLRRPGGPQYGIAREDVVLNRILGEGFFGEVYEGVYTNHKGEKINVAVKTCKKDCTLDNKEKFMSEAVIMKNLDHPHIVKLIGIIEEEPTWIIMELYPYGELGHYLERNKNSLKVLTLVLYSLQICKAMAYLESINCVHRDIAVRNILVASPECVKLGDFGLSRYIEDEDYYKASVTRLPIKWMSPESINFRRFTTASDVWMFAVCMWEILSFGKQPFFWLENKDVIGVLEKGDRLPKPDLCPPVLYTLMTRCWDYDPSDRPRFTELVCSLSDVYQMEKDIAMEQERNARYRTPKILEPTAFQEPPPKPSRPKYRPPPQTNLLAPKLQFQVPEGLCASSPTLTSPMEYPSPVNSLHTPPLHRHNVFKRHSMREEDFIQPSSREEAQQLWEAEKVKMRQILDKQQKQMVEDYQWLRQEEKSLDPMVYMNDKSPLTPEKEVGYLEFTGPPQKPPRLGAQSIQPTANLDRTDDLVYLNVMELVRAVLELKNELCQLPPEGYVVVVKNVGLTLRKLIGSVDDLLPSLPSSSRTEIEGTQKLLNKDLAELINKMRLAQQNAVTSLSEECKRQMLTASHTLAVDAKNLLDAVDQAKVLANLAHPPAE
UniProt Q13362, sequence (Q13362 whole entry, looked up): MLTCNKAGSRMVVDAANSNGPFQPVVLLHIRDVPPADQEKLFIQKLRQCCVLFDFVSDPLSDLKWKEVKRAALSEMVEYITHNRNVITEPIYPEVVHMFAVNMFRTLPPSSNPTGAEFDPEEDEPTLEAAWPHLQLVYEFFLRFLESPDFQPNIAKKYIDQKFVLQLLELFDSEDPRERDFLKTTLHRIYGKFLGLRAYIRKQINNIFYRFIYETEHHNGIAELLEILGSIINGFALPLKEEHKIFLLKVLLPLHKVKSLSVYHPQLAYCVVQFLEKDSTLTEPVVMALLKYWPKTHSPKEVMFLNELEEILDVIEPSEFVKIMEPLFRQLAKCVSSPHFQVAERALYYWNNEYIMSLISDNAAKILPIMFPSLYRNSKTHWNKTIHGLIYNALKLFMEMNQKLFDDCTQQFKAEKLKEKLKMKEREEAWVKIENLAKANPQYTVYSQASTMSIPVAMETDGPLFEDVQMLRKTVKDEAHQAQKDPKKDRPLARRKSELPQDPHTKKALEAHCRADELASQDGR
UniProt Q8TAE6, sequence (Q8TAE6 whole entry, looked up): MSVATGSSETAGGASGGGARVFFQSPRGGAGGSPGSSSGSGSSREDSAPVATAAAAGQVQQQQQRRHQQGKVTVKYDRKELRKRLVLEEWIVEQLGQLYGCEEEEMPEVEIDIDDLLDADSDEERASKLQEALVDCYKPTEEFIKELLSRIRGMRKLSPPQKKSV
UniProt P41247, sequence (P41247 whole entry, looked up): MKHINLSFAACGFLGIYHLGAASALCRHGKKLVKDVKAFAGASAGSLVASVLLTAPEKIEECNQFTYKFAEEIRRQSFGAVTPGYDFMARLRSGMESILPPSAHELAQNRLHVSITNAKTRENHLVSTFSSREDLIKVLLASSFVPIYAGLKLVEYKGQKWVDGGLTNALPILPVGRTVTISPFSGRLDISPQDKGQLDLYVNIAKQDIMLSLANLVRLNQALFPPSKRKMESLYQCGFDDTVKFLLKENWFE
UniProt Q9BRQ0, sequence (Q9BRQ0 whole entry, looked up): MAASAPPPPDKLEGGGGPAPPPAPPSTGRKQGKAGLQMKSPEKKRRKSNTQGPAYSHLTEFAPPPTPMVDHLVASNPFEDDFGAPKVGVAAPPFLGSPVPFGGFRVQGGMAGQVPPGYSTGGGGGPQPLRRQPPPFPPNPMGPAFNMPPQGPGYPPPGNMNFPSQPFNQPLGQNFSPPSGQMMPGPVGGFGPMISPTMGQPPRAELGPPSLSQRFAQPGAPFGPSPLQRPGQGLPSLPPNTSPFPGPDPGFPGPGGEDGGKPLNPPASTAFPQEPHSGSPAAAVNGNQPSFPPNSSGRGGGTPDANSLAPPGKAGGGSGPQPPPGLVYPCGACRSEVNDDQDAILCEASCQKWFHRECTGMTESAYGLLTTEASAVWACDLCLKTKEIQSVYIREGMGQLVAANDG
UniProt P45877, sequence (P45877 whole entry, looked up): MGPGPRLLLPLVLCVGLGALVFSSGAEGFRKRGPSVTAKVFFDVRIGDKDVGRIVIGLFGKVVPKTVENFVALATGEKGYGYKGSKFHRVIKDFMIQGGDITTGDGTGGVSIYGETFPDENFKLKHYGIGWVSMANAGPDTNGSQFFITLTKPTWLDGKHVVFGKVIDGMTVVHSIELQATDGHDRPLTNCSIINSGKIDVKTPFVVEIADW
UniProt P11309, sequence (P11309 whole entry, looked up): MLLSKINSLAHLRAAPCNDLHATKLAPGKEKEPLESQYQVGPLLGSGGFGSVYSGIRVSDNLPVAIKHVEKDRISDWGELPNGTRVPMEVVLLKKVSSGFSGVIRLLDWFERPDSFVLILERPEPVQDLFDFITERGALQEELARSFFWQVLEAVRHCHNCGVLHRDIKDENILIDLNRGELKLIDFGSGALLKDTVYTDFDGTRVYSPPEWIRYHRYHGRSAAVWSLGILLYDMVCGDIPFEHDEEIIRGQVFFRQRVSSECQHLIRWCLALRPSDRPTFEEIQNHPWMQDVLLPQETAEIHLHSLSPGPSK
UniProt Q99755, sequence (Q99755 whole entry, looked up): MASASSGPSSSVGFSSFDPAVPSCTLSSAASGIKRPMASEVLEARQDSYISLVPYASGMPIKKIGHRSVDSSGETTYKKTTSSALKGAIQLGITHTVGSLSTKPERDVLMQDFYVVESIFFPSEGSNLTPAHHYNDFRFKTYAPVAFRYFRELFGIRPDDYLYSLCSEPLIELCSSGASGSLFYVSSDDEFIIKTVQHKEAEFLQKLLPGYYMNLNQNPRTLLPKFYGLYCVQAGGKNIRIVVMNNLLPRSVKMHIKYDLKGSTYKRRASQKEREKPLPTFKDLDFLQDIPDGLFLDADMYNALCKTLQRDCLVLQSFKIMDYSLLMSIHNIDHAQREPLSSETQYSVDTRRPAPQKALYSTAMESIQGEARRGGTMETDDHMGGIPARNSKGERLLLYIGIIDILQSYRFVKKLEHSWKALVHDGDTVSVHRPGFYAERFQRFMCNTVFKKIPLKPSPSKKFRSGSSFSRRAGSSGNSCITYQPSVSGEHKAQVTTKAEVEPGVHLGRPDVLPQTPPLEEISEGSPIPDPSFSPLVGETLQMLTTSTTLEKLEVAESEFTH
UniProt Q16816, sequence (Q16816 whole entry, looked up): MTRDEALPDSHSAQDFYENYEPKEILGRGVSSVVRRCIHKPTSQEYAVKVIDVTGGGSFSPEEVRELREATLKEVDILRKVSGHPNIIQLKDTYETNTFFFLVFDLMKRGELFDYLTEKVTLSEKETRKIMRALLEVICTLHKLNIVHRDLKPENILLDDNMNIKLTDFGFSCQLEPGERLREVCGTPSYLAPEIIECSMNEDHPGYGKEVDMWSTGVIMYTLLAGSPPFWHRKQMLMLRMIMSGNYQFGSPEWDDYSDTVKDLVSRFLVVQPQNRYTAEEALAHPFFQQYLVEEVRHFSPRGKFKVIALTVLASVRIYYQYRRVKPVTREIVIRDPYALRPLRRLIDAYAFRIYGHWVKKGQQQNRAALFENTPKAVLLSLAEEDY
UniProt Q15004, sequence (Q15004 whole entry, looked up): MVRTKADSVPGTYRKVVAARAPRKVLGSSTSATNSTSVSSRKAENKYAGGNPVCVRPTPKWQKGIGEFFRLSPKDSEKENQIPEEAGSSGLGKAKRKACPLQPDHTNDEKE
UniProt Q16378, sequence (Q16378 whole entry, looked up): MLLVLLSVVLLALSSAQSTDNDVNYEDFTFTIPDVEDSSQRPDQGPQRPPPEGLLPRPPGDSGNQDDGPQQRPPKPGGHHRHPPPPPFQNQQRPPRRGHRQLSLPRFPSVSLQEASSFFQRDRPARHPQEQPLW
UniProt P60673, sequence (P60673 whole entry, looked up): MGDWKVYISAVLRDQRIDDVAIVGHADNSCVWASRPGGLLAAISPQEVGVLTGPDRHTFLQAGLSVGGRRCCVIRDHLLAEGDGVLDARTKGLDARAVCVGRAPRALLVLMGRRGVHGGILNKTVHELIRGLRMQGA

Compound in one assay: C[C@H](C1=CC=C(C=C1)C(=O)NC2=C3C=CNC3=NC=C2)N
Description: log2 fold change, soluble protein after heating vs DMSO (PISA); higher = thermal stabilisation; K562 lysate, 10 uM; active = over 0.2 and 3.5 SD of the protein, either way, in both replicates (recomputed). A digest of the protocol: (§1)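 K562 pellets were dounce-homogenised in PBS pH 7.4 containing 1 mM MgCl2, and the crude extract, at 1 mg/mL protein, was exposed to 10 μM compound for 30 min. Aliquots were heated for 3 min across 48°C-58°C, pooled, brought to 0.5% NP-40 at 4°C and spun at 21,000xg for 90 min, with the supernatant taken as soluble protein. TMTpro 16plex LC-MS/MS with equalised channel sums quantified that protein. Values are log-two fold changes in thermal stability relative to solvent controls, taken from duplicates.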
Consider PPP2R5C isoform 2 (UniProt Q13362), for which the log2 fold change was -0.021.
The same measure, in the same setting: in the case of PIP5K1A (UniProt Q99755) it was 0.03.
Same read-out and setting: in the case of PCLAF (UniProt Q15004) it was -0.079; in that of PTK2B (UniProt Q14289), -0.026; in that of PPIC (UniProt P45877), -0.078.
Still for that read-out and setting: the result for PFN1 (UniProt I3L3D5) reads 0.524 (active).
PDE4DIP (UniProt E9PS60): the log2 fold change was -0.688 (active).
Turning to PIM1 isoform 2 (UniProt P11309), the log2 fold change was 0.096.
Still for that read-out and setting: in the case of PPP2R3C (UniProt Q969Q6) it was -0.1.
The same measure, in the same setting: the result for PRR4 (UniProt Q16378) reads 0.291.
Same read-out and setting: in the case of PREP (UniProt H0Y5Y0) it was -0.304.
For the target PRKD3 (UniProt O94806), the log2 fold change is -0.643 (active).
Same read-out and setting: in the case of PMS1 (UniProt P54277) it was 0.018; in that of PCBP2 (UniProt F8VRH0), -0.116.
Still for that read-out and setting: in the case of PYGO2 (UniProt Q9BRQ0) it was 0.014.
The same measure, in the same setting: in the case of PPP1R14C (UniProt Q8TAE6) it was -0.022; in that of NA (UniProt Q4G0T1), -0.044; in that of PDIA4, A0A499FI48, 1.32 (active).
Take PUF60 isoform 2 (UniProt Q9UHX1): the log2 fold change is 1.05 (active).
Same read-out and setting: in the case of PNPLA4 (UniProt P41247) it was 0.121.
Same read-out and setting: the result for PIK3CD (UniProt O00329) reads 0.035; that for PFN3 (UniProt P60673), -0.458.
Same read-out and setting: in the case of POM121C (UniProt A8CG34) it was 0.007.
Turning to PIK3CG (UniProt P48736), the log2 fold change was -0.158.
Still for that read-out and setting: in the case of PHKG1 isoform 2 (UniProt Q16816) it was -0.553.

Compound in a further assay: C[C@H](Nc1ncnc2nc[nH]c12)c1cc2cccc(Cl)c2c(=O)n1-c1ccccc1 [duvelisib]
Described as above. Summed up:
as §1
PIAS2 (UniProt O75928): the log2 fold change is 0.075.
The same measure, in the same setting: in the case of PPP2R5C isoform 2 (UniProt Q13362) it was -0.064; in that of PIP5K1A (UniProt Q99755), -0.043; in that of PRIMPOL (UniProt Q96LW4), 0.003.
For the target PCLAF (UniProt Q15004), the log2 fold change is 0.037.
In the case of PTK2B (UniProt Q14289), the log2 fold change is -0.034.
On the same count and under the same terms, the result for PPIC (UniProt P45877) reads -0.095; that for PHC1 (UniProt P78364), -0.025; that for PDE4DIP (UniProt E9PS60), -0.077.
Same read-out and setting: the result for PPP1R12B isoform 6 (UniProt O60237) reads 0.036; that for PIM1 isoform 2 (UniProt P11309), 0.081; that for PPP2R3C (UniProt Q969Q6), 0.028.
The same measure, in the same setting: in the case of PMS1 (UniProt P54277) it was 0.018; in that of PYGO2 (UniProt Q9BRQ0), -0.046; in that of PPP1R14C (UniProt Q8TAE6), 0.121.
Turning to NA (UniProt Q4G0T1), the log2 fold change is 0.035.
Same read-out and setting: in the case of PDIA4, A0A499FI48 it was -0.101; in that of PNPLA4 (UniProt P41247), 0.021.
As to POLR2F (UniProt U3KPV3), the log2 fold change was 0.012.
The same measure, in the same setting: in the case of PIK3CD (UniProt O00329) it was 0.477 (active).
Still for that read-out and setting: the result for PTK2 isoform 2 (UniProt Q05397) reads 0.298; that for PHF14 (UniProt O94880), 0.024.
The same measure, in the same setting: the result for PCBP2 (UniProt F8W0G4) reads 0.358.
PLXND1 (UniProt Q9Y4D7): the log2 fold change was -0.031.
Still for that read-out and setting: the result for PPME1 (UniProt Q9Y570) reads -0.017; that for PIK3CG (UniProt P48736), 0.183; that for PHGDH, A0A286YFE1, 0.244.
Still for that read-out and setting: in the case of PHKG1 isoform 2 (UniProt Q16816) it was -0.042.

Compound in another assay: Cc1cc(Nc2cc(CN3CCOCC3)c3nc(C)c(Cc4ccc(Cl)cc4F)n3n2)n[nH]1 [gandotinib]
The assay is described as above. Summed up: as §1
PPP2R5C isoform 2 (UniProt Q13362): the log2 fold change is 0.026.
On the same count and under the same terms, in the case of PIP5K1A (UniProt Q99755) it was -0.013; in that of PCLAF (UniProt Q15004), 0.108.
On the same count and under the same terms, the result for PTK2B (UniProt Q14289) reads 0.385 (active); that for PPIC (UniProt P45877), -0.042; that for PFN1 (UniProt I3L3D5), -0.15.
The same measure, in the same setting: the result for PDE4DIP (UniProt E9PS60) reads 0.233.
For PIM1 isoform 2 (UniProt P11309), the log2 fold change is -0.121.
Still for that read-out and setting: the result for PPP2R3C (UniProt Q969Q6) reads -0.097; that for PRR4 (UniProt Q16378), -0.34; that for PREP (UniProt H0Y5Y0), 0.113.
Still for that read-out and setting: in the case of PRKD3 (UniProt O94806) it was 0.423.
On the same count and under the same terms, the result for PMS1 (UniProt P54277) reads -0.063; that for PCBP2 (UniProt F8VRH0), -0.042.
Turning to PYGO2 (UniProt Q9BRQ0), the log2 fold change is 0.078.
The same measure, in the same setting: in the case of PPP1R14C (UniProt Q8TAE6) it was 0.358 (active); in that of NA (UniProt Q4G0T1), -0.015.
The same measure, in the same setting: in the case of PDIA4, A0A499FI48 it was -0.18.
On the same count and under the same terms, in the case of PUF60 isoform 2 (UniProt Q9UHX1) it was -0.09; in that of PNPLA4 (UniProt P41247), -0.019.
As for PIK3CD (UniProt O00329), the log2 fold change was 0.389.
On the same count and under the same terms, the result for PFN3 (UniProt P60673) reads 0.119; that for POM121C (UniProt A8CG34), 0.051.
PIK3CG (UniProt P48736): the log2 fold change was 0.14.
The same measure, in the same setting: in the case of PHKG1 isoform 2 (UniProt Q16816) it was 0.655.
